The entries come from a sample that favours hits as a whole.
Shiga inhibitor – A qHTS for Small Molecule Inhibitors of Shiga Toxin; Vero cells, Shiga toxin protein synthesis inhibition reporter; inhibition, % at 38.7 µM; 9.2% of 290,000 active; AID 2315, 2010; in the data active = inhibition mostly above about 28%, no sharp cut-off; inactive = mostly below about 43%; note: 0% is about no effect
Cycloheximide cs – Cycloheximide Counterscreen for Small Molecule Inhibitors of Shiga Toxin; cell reporter, cycloheximide protein synthesis inhibition counterscreen; max response, %; 12% of 300,000 active; AID 2314, 2010; in the data active = max response mostly above about 13%, no sharp cut-off; inactive = mostly below about 14%; note: read at 38.3 µM for the half of the compounds with a filed dose; 0% is about no effect
Sm TGR inh – qHTS Assay for the Inhibitors of Schistosoma Mansoni Peroxiredoxins | Potency, µM (top dose mostly 114 µM), for inactives: at the highest dose activity change, negative = inhibition, actives largely listed as inhibitors | purified TGR, DTNB reduction, TNB absorbance 405 nm | Schistosoma mansoni thioredoxin glutathione reductase (TGR), Q962Y6 | AID 485364, 2010 | 3% of 360,000 active; note: potency is the fitted concentration of half-maximal effect; % is set by controls: 0 for no effect and ±100 for the full control effect; nearly all actives have a fitted effect of over 60% in size
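First, TGR (20 nM dispensed) and NADPH were mixed with compound. Second, a 15 min room-temperature incubation followed. Third, further NADPH and then DTNB were added to start the reaction. Finally, TNB absorbance was monitored kinetically.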
FBPA Giardia inh – qHTS Assay for Inhibitors of Fructose-1,6-bisphosphate Aldolase from Giardia Lamblia | purified Giardia FBPA | Potency, µM (series often up to 59.6 µM), without a hit: top-dose activity, negative = inhibition, actives largely listed as inhibitors | AID 2451, 2010 | 0.71% of 290,000 active; note: potency is the fitted concentration of half-maximal effect; % is set by controls: 0 for no effect and ±100 for the full control effect; nearly all actives have a fitted effect of over 55% in size
Target sequence (A8B2U2 whole entry, looked up): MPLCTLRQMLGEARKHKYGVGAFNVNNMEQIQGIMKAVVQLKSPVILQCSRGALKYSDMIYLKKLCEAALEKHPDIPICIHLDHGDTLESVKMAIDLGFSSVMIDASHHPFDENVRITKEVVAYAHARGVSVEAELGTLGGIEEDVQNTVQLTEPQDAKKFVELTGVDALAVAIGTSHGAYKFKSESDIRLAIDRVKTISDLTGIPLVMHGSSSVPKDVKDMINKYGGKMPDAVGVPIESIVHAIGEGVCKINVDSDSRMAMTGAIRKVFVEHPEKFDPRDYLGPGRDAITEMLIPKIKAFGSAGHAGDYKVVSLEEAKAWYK
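Giardia FBPA (40 nM reagent) was preincubated 10 min at RT with compound (up to 57.5 uM final), then substrate plus GAPDH/TPI/NAD/arsenate coupling system with diaphorase/resazurin was added; resorufin fluorescence (525/598 nm) was read after 20 min.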
LmPK inh – qHTS Assay for Inhibitors of Leishmania Mexicana Pyruvate Kinase (LmPK). 0.37% of 290,000 active. Potency, µM (top dose mostly 57.5 µM), without a hit: at the highest dose activity change, negative = inhibition, usual class: inhibitors. purified LmPK, Kinase-Glo ATP luminescence, 1 h; note: potency is the fitted concentration of half-maximal effect; % is set by controls: 0 for no effect and ±100 for the full control effect
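Kinase-Glo luminescence read after 1 h RT reaction of 0.1 nM LmPK with 0.5 mM PEP and 0.1 mM ADP. Activity scaled between uninhibited and enzyme-free controls.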
TbPYK inhibitor – qHTS of Trypanosoma Brucei Inhibitors; pyruvate kinase (Trypanosoma brucei), Q57TT1; TbPYK enzyme, Kinase-Glo Plus ATP luminescence, 45 min; Potency, µM (top dose mostly 76.8 µM), without a hit: at the highest dose activity, negative = inhibition, usual class: inhibitors; 0.12% of 410,000 active; note: potency is the fitted concentration of half-maximal effect; % is set by controls: 0 for no effect and ±100 for the full control effect; nearly all actives have a fitted effect of over 50% in size
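Assay buffer: 50 mM TEA pH 7.2, 100 mM KCl, 10 mM MgCl2, 0.05% BSA, 0.01% Tween-20. Pyruvate kinase from T. brucei plus substrate met compound, then ADP (130 uM final). Luminescence was read post 45 min RT.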
* hit, by the source's call; i = inactive; ? = inconclusive; . = not tested or not shown; [ ] = remark or other dose. Unless noted, calls come from the whole dose curve; as a rule, active = well fitted curve in the direction sought with a large enough effect; inconclusive = small, poorly fitted or top-dose-only effect, or another doubt; inactive = no such curve, though single readings can be large; an effect the other way counts as inactive or inconclusive.

SMILES | Shiga inhibitor | Cycloheximide cs | Sm TGR inh | FBPA Giardia inh | LmPK inh | TbPYK inhibitor
CC1(C)CC(=O)C/C(=N/Nc2nc3ccccc3s2)C1 | 43* | 40* | 14% | -5% | 0% | -11%
C/C=C/c1ccc(OC(C)=O)c(OC)c1 | -15 | -5 | -4% | -2% | 0% | -4%
COc1ccc(-n2cc(C(=O)c3ccc4ccccc4c3O)cn2)cc1 | 4 | 18 | -7% | 1% | 6% | -3%
CC(=O)c1ccc(N2CCCC2)c(F)c1 | 81* | 17* | 1% | 5% | -1% | .
Cc1cc(=O)n(Cc2cccc(Cl)c2)c2c1c(C)nn2C | . | . | 8% | . | . | 1%
CCOc1ccccc1NC(=O)Nc1cc2c(cc1N1CCCCC1)n(CC)c(=O)n2CC | . | . | -12% | . | . | -10%
O=C(O)CCCC/C=C\C[C@@H](O)/C=C/C=C/C=C\[C@@H](O)CCCC(=O)O | . | . | . | 0% | . | .
CCN1C(=O)[C@@H]2[C@@H]3CN(S(=O)(=O)c4ccc(C)cc4)[C@@H](c4ccccc4)[C@@H]3C(=O)C[C@@H]2C1=O | . | . | . | . | . | -5%
C/C(CC(=O)Nc1ccc(Cl)c(C(F)(F)F)c1)=N\NC(=O)c1cc2ccccc2cc1O | -7 | 13* | -9% | -11% | -2% | 2%
CCOc1ccc(NC(=S)NCc2cccnc2)cc1 | 5 | 7 | ? | 5% | 0% | -4%
Cc1cc(C)cc(C(=O)Nc2nnc(SCC(=O)N3CCCc4ccccc43)s2)c1 | -4 | 2 | 1% | 20% | -4% | 1%
Cc1cccc(C(c2sc3nc(-c4ccco4)nn3c2O)N2CCN(Cc3ccccc3)CC2)c1 (stereo not given) | . | . | 1% | . | . | 1%
COCCn1c(SCC(=O)N2CCCC2=O)nnc1-c1ccncc1 | . | . | . | . | . | -17%
Cc1ccc(C(=O)CC(C(=O)O)n2cccn2)cc1 (stereo not given) | 20 | -1 | -31% | -6% | 2% | 5%
COc1ccc(C)cc1S(=O)(=O)NCC(c1cccs1)S(=O)(=O)c1ccc(C)cc1 (stereo not given) | . | . | ? | . | . | -5%
COc1ccc(/C(N)=N/OC(=O)Cc2cccs2)cc1OC | 33* | 27* | -6% | 0% | 3% | 1%
O=C1OCCN/C1=C\C(=O)c1ccc(Cl)cc1 | -3 | 1 | ? | -1% | 3% | -1%
O=C(CC(Sc1ccc(Br)cc1)C(=O)O)c1ccc(Br)cc1 (stereo not given) | -1 | -3 | 0.28µM* | -2% | 1% | .
O=[N+]([O-])c1nn(-c2ccc3c(c2)OCCO3)n(O)c1=NCCCO | 48* | 18* | -2% | -1% | -3% | 2%
O=C(Nc1ccccc1C(F)(F)F)c1cc2nc(-c3ccccc3)cc(-c3ccccc3)n2n1 | . | . | ? | . | . | -8%
COc1ccc(C[C@H]2CN3C(=NC[C@@H]3C(C)C)N2C[C@H](C)NC(=O)c2ccc(C)c(Br)c2)cc1 | -15 | 1 | 15% | 3% | 1% | -18%
Cc1ccc(NC(=O)OCc2ccccc2S(C)=O)cc1 (stereo not given) | 38 | 30* | 1% | 3% | 11% | 0%
Cc1ccc(C)c(S(=O)(=O)c2nnn3c2nc(Nc2ccc(F)c(Cl)c2)c2sccc23)c1 | . | . | 10% | . | . | -7%
CCCSc1nc(NCc2ccco2)c2c3c(sc2n1)COC(C)(C)C3 | 46* | 26 | -19% | -13% | 5% | -6%
Cc1ccc(NC(=O)C2Cc3ccccc3CN2C(=O)c2ccco2)cc1S(=O)(=O)N(C)C (stereo not given) | 79* | 31* | 40µM* | 3% | 2% | 1%
SMILES | Shiga inhibitor | Cycloheximide cs | Sm TGR inh | FBPA Giardia inh | LmPK inh | TbPYK inhibitor
Cc1cc(C2=NNC(=NCCc3ccccc3)SC2)c(C)n1CC1CCCO1 (stereo not given) | 194* | 46* | -31% | -15% | -3% | -24%
Cc1ccc(N=C2NC(=O)/C(=C/C=C/c3ccco3)S2)cc1 | 27 | 13 | 45µM* | -14% | -4% | 1%
COc1cc(CNc2ccc(C)c(C)c2)cc(OC)c1OC | 115 | 35 | 5% | ? | 4% | 6%
COc1ccc(Nc2c(-c3ccco3)nc3ccc(C)cn23)cc1 | 38 | 31* | -19% | -10% | -6% | 0%
COc1ccc(CN2CCN(C3CCC3)CC2CCO)c(C)c1C (stereo not given) | -10 | -1 | -16% | 1% | 6% | -4%
CC1(C)CC(=O)c2sc(NS(=O)(=O)c3ccc([N+](=O)[O-])cc3)nc2C1 | -7 | 46* | -13% | -22% | 6% | 11%
O=C(Nc1ccc(Cl)c(C(F)(F)F)c1)c1ccco1 | 25 | 13* | -26% | -6% | 2% | 0%
CC1CN(c2ccc(Cl)cc2)c2nc3c(c(=O)n(CC(=O)O)c(=O)n3C)n2C1 (stereo not given) | . | . | 4% | . | . | -1%
COc1ccc(-c2nc(C)ncc2N=Nc2ccccc2)cc1 | 23 | 20* | 14% | 4% | 3% | 0%
COc1ccccc1N1CCN(C2=Nc3cccc4cccc2c34)CC1 | 69 | 34* | 13% | -29% | 2%[11.5 µM] | 3%
Cc1cccn2cc(CNS(=O)(=O)c3ccc4ccccc4c3)nc12 | -5 | -6 | -20% | . | -7% | -13%
Cc1cc(C(=O)COC(=O)c2cc(Cl)c(O)c(Cl)c2)c(C)n1C | . | . | 50µM* | . | . | 3%
C=CCN(c1ccccc1OC)S(=O)(=O)c1cccc(C(=O)NCC(c2ccc(OC)cc2)N2CCCC2)c1 (stereo not given) | . | . | . | . | . | 0%
O=C(O)c1c(C(=O)N2N=C3/C(=C/c4ccccc4)CCCC3C2c2ccccc2)cccc1[N+](=O)[O-] (stereo not given) | -9 | 3 | ? | -4% | -3% | -4%
Fc1ccc(-c2nn(-c3ccccc3)cc2CNCc2ccccc2)cc1 | -5 | -3 | . | 2% | 0% | -16%
CN(C)C(CNC(=O)c1cc2ccccc2oc1=O)c1ccccc1 (stereo not given) | 90* | 27* | -2% | -3% | -8% | -2%
Cc1n[nH]c(=S)n1/N=C/c1cccc(OCc2ccccc2)c1 | 58* | 15 | . | 1% | 0% | ?
COc1ccc(Oc2c(Cl)cnn(-c3ccc(F)cc3)c2=O)cc1 | -11 | 7 | 1% | 9% | 1% | 0%
CCOc1ccc(/C=C2\SC(=O)N(c3ccc(O)cc3)C2=O)cc1OC | 13 | 20* | 5% | 4% | -2% | 6%
O=c1c(-c2ccc(F)c(F)c2)nc2cncnc2n1C1CC1 | . | . | . | 6% | . | .

Assay outcomes: PubChem BioAssay, National Center for Advancing Translational Sciences (NCATS)
